Results: PubChem BioAssay (EPA / NIEHS)
Inconclusive results are not listed. The source made the active and inactive calls. The calls were made as follows, unless noted: active = hit-call score of the fitted dose curve at least 0.9, where 1 is the maximum; inconclusive = response in the unintended direction; inactive = score below 0.9.

Assays:
[1] = biological target: human RAR-related Orphan Receptor gamma (RORg), RORC (gene 6097) (UniProt P51449); assay: ATG_RORg_TRANS: Attagene TRANS-FACTORIAL HepG2 Assay for human RAR-related Orphan Receptor gamma (RORg) (AID 2283011);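 as to AC50: potency for induction of reporter transcripts above DMSO so activators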
Chain of human RAR-related Orphan Receptor gamma (RORg), RORC (gene 6097) (P51449 whole entry, looked up, the tested form may be a part): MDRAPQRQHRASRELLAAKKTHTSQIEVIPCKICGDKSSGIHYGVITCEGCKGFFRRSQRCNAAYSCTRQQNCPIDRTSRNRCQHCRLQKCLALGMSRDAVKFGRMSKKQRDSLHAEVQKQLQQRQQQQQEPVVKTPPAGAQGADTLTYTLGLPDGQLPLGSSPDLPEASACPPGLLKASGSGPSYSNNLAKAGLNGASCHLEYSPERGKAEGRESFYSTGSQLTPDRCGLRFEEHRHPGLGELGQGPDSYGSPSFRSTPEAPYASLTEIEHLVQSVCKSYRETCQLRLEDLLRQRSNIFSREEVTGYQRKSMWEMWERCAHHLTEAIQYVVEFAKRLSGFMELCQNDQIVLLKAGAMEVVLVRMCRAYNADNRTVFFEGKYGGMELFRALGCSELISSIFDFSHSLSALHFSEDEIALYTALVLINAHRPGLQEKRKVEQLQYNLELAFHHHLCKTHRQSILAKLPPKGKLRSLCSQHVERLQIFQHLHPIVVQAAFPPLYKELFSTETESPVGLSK
How it was run: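 Activity is scored as increase in GAL4-UAS reporter mRNA over DMSO, detected by fluorescent RT-PCR and capillary electrophoresis in HepG2 cells transiently expressing a RORg-Gal4 chimera, 24 h after dosing.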

[2] = biological target: human Retinoid X Receptor beta (RXRb), RXRB (gene 6257) (UniProt P28702); assay: ATG_RXRb_TRANS: Attagene TRANS-FACTORIAL HepG2 Assay for human Retinoid X Receptor beta (RXRb) (AID 2283013)
Chain of human Retinoid X Receptor beta (RXRb), RXRB (gene 6257) (P28702 whole entry, looked up, the tested form may be a part): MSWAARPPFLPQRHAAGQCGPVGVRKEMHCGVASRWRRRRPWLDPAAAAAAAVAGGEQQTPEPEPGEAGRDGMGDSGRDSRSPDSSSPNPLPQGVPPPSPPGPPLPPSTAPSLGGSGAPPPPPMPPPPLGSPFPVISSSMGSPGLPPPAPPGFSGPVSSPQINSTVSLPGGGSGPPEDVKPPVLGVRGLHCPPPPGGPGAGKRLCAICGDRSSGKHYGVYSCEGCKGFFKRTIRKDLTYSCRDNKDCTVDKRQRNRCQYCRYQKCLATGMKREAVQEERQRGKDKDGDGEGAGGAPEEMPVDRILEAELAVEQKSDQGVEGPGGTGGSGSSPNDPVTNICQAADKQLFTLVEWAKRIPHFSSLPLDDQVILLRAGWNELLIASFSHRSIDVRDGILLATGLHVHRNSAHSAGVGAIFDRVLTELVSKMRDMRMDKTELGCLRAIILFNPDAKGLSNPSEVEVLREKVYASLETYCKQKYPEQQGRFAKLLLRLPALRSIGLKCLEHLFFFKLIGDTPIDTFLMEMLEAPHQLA
How it was run: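 Readout is reporter transcript induction after 24 h dosing. It is measured by RT-PCR of total RNA followed by fluorescent capillary electrophoresis. HepG2 liver cells carry transfected multiple reporter units driven by an exogenous RXRb-Gal4 fusion; activity is relative to DMSO.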

[3] = read-out: E-selectin (Homo sapiens) (UniProt P16581); assay: BSK_3C_Eselectin: BioMAP Diversity Plus: 3C Assay for Eselectin Biomarker Activity (AID 2283015; active = hit-call score of the fitted dose curve at least 0.9, where 1 is the maximum; inactive = score below 0.9;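 as to outcome: cell surface E-selectin protein quantified by ELISA 24 h after dosing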); conditions: primary human endothelial cells (HUVEC); actives raise or lower the signal
How it was run: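 Human vascular endothelium from umbilical vein is exposed to test chemicals for 24 h. E-selectin levels are read by ELISA and compared with DMSO controls.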

[4] = read-out: Interleukin-1 alpha (IL1a), IL1A (gene 3552); assay: BSK_BE3C_IL1a: BioMAP Diversity Plus: BE3C Assay for Interleukin-1 alpha (IL1a) Biomarker Activity (AID 2283016; active = hit-call score of the fitted dose curve at least 0.9, where 1 is the maximum; inactive = score below 0.9); conditions: primary human bronchial epithelial cells; actives raise or lower the signal
How it was run: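 IL-1a measured by ELISA after 24 h treatment of human primary bronchial epithelial cells, with gain or loss of signal fitted versus DMSO. Parallel cultures stained with SRB gauge overt cytotoxicity.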

[5] = read-out: Monocyte Chemoattractant Protein-1 (MCP1), CCL2 (gene 6347); assay: BSK_3C_MCP1: BioMAP Diversity Plus: 3C Assay for Monocyte Chemoattractant Protein-1 (MCP1) Biomarker Activity (AID 2283017; active = hit-call score of the fitted dose curve at least 0.9, where 1 is the maximum; inactive = score below 0.9); conditions: primary human endothelial cells (HUVEC); actives raise or lower the signal
How it was run: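 Endothelial cells from human umbilical vein are dosed with chemical, cultured 24 h, then assayed for MCP-1 by ELISA; both increases and decreases are modelled against DMSO controls.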

[6] = read-out: Monocyte Chemoattractant Protein-1 (MCP1), CCL2 (gene 6347); assay: BSK_4H_MCP1: BioMAP Diversity Plus: 4H Assay for Monocyte Chemoattractant Protein-1 (MCP1) Biomarker Activity (AID 2283018; active = hit-call score of the fitted dose curve at least 0.9, where 1 is the maximum; inactive = score below 0.9); conditions: primary human endothelial cells (HUVEC); actives raise or lower the signal
How it was run: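 ELISA of MCP-1 (CCL2) 24 h after chemical dosing of HUVEC in the BioMAP 4H system. Gain or loss versus DMSO fitted; parallel SRB staining (560 nm) tracked overt cytotoxicity.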

[7] = read-out: Human Leukocyte Antigen - DR isotype (HLADR), HLA-DRA (gene 3122); assay: BSK_3C_HLADR: BioMAP Diversity Plus: 3C Assay for Human Leukocyte Antigen - DR isotype (HLADR) Biomarker Activity (AID 2283019; active = hit-call score of the fitted dose curve at least 0.9, where 1 is the maximum; inactive = score below 0.9;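 as to outcome: ELISA of cell-surface HLA-DR on HUVEC 24 h after dosing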); conditions: primary human endothelial cells (HUVEC); actives raise or lower the signal
How it was run: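 Endothelial cells from human umbilical vein are treated with test chemical; after 24 h, HLA-DR levels are measured by ELISA. Data are fitted in both directions using DMSO as the baseline.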

[8] = read-out: Interleukin-8 (IL8), CXCL8 (gene 3576); assay: BSK_3C_IL8: BioMAP Diversity Plus: 3C Assay for Interleukin-8 (IL8) Biomarker Activity (AID 2283020; active = hit-call score of the fitted dose curve at least 0.9, where 1 is the maximum; inactive = score below 0.9); conditions: primary human endothelial cells (HUVEC); actives raise or lower the signal
How it was run: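 IL-8 was measured by ELISA in HUVEC cultures 24 h after chemical dosing, with gain or loss of signal fitted relative to DMSO. Parallel SRB total-protein staining tracked overt cytotoxicity.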

[9] = biological target: human Thyroid Receptor alpha (THRa1), THRA (gene 7067) (UniProt P10827); assay: ATG_THRa1_TRANS: Attagene TRANS-FACTORIAL HepG2 Assay for human Thyroid Receptor alpha (THRa1) (AID 2283014)
Chain of human Thyroid Receptor alpha (THRa1), THRA (gene 7067) (P10827 whole entry, looked up, the tested form may be a part): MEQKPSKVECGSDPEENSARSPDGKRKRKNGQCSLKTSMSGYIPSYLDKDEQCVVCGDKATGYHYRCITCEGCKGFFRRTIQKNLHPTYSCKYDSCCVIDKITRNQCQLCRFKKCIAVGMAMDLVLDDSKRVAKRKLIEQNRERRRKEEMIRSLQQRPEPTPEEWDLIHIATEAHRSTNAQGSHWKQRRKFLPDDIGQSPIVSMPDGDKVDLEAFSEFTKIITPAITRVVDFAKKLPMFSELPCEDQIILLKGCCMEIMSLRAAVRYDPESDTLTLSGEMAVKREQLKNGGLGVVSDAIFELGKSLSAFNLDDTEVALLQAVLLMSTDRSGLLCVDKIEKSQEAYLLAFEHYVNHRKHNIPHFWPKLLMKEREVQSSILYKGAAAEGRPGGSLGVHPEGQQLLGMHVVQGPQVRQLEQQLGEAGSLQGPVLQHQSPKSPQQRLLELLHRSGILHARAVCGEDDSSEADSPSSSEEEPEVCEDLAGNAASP
How it was run: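 First, HepG2 cells receive multiple GAL4-UAS reporter units and the chimeric receptor. They are then dosed for 24 h, after which RNA is reverse-transcribed, amplified, labelled, HpaI-cut and sized by capillary electrophoresis; gain relative to DMSO is scored.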

[10] = biological target: Retinoic acid receptor RXR-alpha (Homo sapiens) (UniProt P19793); assay: ATG_RXRa_TRANS: Attagene TRANS-FACTORIAL HepG2 Assay for human Retinoid X Receptor alpha (RXRa) (AID 2283012)
Chain of Retinoic acid receptor RXR-alpha (Homo sapiens) (P19793 whole entry, looked up, the tested form may be a part): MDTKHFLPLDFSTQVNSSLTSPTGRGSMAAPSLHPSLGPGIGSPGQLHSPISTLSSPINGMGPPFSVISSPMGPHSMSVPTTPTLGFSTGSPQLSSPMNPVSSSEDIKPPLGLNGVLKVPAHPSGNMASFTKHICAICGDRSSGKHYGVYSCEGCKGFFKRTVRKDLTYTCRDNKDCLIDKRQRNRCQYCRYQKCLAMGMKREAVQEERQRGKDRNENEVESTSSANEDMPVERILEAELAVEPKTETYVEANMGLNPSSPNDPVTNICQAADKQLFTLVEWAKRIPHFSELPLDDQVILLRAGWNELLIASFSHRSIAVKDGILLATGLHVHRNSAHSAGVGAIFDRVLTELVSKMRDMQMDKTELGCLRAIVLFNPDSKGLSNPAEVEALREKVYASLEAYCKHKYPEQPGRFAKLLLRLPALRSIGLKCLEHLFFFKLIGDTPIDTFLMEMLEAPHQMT
How it was run: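 TRANS format reporting activity of exogenous RXRa-Gal4 chimera in transiently transfected HepG2, 24 h exposure. Reporter transcripts quantified by RT-PCR with capillary electrophoresis, with gain of signal scored relative to DMSO.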

Chain of E-selectin (Homo sapiens) (P16581 whole entry, looked up): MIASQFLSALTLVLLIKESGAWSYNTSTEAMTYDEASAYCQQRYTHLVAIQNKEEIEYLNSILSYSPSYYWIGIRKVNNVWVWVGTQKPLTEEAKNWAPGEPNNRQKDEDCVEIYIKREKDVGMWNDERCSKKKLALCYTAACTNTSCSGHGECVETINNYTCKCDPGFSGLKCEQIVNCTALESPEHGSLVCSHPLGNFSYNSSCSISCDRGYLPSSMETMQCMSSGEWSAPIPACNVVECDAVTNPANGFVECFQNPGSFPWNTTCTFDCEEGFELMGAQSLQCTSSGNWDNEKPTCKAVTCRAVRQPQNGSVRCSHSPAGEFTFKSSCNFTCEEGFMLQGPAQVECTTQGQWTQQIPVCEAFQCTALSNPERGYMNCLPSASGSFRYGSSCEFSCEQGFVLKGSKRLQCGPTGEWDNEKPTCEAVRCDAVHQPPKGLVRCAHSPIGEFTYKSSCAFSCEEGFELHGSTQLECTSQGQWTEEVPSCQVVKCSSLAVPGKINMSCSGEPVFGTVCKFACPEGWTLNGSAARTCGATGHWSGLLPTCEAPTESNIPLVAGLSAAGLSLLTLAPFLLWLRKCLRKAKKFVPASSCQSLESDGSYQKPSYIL

## c1ccc(Oc2ccccc2)cc1
[1]
  outcome: inactive
[2]
  AC50: 114 µM (active)
[3]
  AC50: 35.9 µM (active)
[4]
  outcome: inactive
[5]
  AC50: 30.3 µM (active)
[6]
  AC50: 32.9 µM (active)
[7]
  AC50: 32.8 µM (active)
[8]
  AC50: 20 µM (active)

## CCN(CCN)c1cccc(C)c1
[1]
  outcome: inactive
[2]
  outcome: inactive

## C=CC(C)C#N (centres undefined)
[1]
  outcome: inactive
[2]
  outcome: inactive

## O=c1c(O)c(-c2ccc(O)cc2)oc2cc(O)cc(O)c12
[1]
  outcome: inactive
[9]
  outcome: inactive

## O=CCc1ccccc1
[1]
  outcome: inactive
[2]
  outcome: inactive

## Nc1ccn([C@H]2CS[C@@H](CO)O2)c(=O)n1
[1]
  outcome: inactive
[9]
  outcome: inactive

## CN(C)C(=S)SC(=S)N(C)C
[1]
  outcome: inactive
[2]
  outcome: inactive
[9]
  outcome: inactive
[3]
  AC50: 19.9 µM (active)
[4]
  AC50: 30.9 µM (active)
[5]
  AC50: 31.4 µM (active)
[6]
  AC50: 29.5 µM (active)
[7]
  AC50: 31.2 µM (active)
[8]
  AC50: 3.95 µM (active)

## CCCC(=O)c1ccccc1
[1]
  outcome: inactive
[9]
  outcome: inactive

## C=Cc1ccncc1
[1]
  AC50: 60.2 µM (active)
[2]
  outcome: inactive
[9]
  outcome: inactive

## CCCCC(CC)COC(C)=O (centres undefined)
[1]
  outcome: inactive
[2]
  outcome: inactive

## C/C=C(\C)C(=O)OCCc1ccccc1
[1]
  outcome: inactive
[2]
  outcome: inactive
[9]
  outcome: inactive

## O=C(CC(=O)c1ccccc1)c1ccccc1
[1]
  outcome: inactive
[9]
  AC50: 58.5 µM (active)

## CCCC[P+](CCCC)(CCCC)CCCC
[1]
  outcome: inactive
[9]
  outcome: inactive

## CC(=O)O[C@@H]1C[C@@H]2CC[C@@]1(C)C2(C)C
[1]
  outcome: inactive
[2]
  outcome: inactive

## O=C(c1ccccc1)C(O)c1ccccc1 (centres undefined)
[1]
  outcome: inactive
[9]
  outcome: inactive

## Cc1c(Cl)cccc1[N+](=O)[O-]
[1]
  outcome: inactive
[2]
  outcome: inactive

## C=CC(=C)CCCC(C)(C)OC(C)=O
[1]
  outcome: inactive
[9]
  outcome: inactive

## CCCCCC(C)=O
[1]
  outcome: inactive
[2]
  outcome: inactive

## CCCC(=O)OC(C)(C)Cc1ccccc1
[1]
  outcome: inactive
[2]
  AC50: 63.9 µM (active)

## CC1=NN(c2ccc(S(=O)(=O)O)cc2)C(=O)C1
[1]
  outcome: inactive
[2]
  outcome: inactive
[9]
  outcome: inactive

## OC[C@H]1O[C@@H]2O[C@H]3[C@H](O)[C@@H](O)[C@@H](O[C@H]4[C@H](O)[C@@H](O)[C@@H](O[C@H]5[C@H](O)[C@@H](O)[C@@H](O[C@H]6[C@H](O)[C@@H](O)[C@@H](O[C@H]7[C@H](O)[C@@H](O)[C@@H](O[C@H]8[C@H](O)[C@@H](O)[C@@H](O[C@H]9[C@H](O)[C@@H](O)[C@@H](O[C@H]1[C@H](O)[C@H]2O)O[C@@H]9CO)O[C@@H]8CO)O[C@@H]7CO)O[C@@H]6CO)O[C@@H]5CO)O[C@@H]4CO)O[C@@H]3CO
[1]
  outcome: inactive
[2]
  outcome: inactive

## Nc1ccc2c(O)cc(S(=O)(=O)O)cc2c1
[1]
  outcome: inactive
[2]
  outcome: inactive

## C=C(C)[C@@H]1CC=C(C)C(=O)C1
[1]
  outcome: inactive
[2]
  outcome: inactive
[9]
  outcome: inactive

## COc1ccccc1N=Nc1c(S(=O)(=O)O)cc2cc(S(=O)(=O)O)cc(NC(C)=O)c2c1O
[1]
  outcome: inactive
[2]
  outcome: inactive

## IC(I)I
[1]
  outcome: inactive
[2]
  outcome: inactive
[9]
  outcome: inactive
[3]
  outcome: inactive
[4]
  outcome: inactive
[5]
  outcome: inactive
[6]
  outcome: inactive
[7]
  outcome: inactive
[8]
  outcome: inactive

## COc1ccc(OC)c(N=Nc2c(O)ccc3ccccc23)c1
[1]
  outcome: inactive
[10]
  outcome: inactive
[9]
  outcome: inactive
[3]
  outcome: inactive
[4]
  AC50: 2.11 µM (active)
[5]
  AC50: 20 µM (active)
[6]
  outcome: inactive
[7]
  AC50: 10.9 µM (active)
[8]
  outcome: inactive

## Oc1c(Cl)cc(Cl)c(Cl)c1Cc1c(O)c(Cl)cc(Cl)c1Cl
[1]
  outcome: inactive
[2]
  AC50: 12.7 µM (active)
[9]
  AC50: 0.657 µM (active)
[3]
  AC50: 13 µM (active)
[4]
  AC50: 2.02 µM (active)
[5]
  AC50: 32.6 µM (active)
[6]
  AC50: 1.31 µM (active)
[7]
  AC50: 2.48 µM (active)
[8]
  AC50: 28.2 µM (active)

## CC(C)CC(C)CC(O)CC(C)C (centres undefined)
[1]
  outcome: inactive
[2]
  outcome: inactive
[9]
  outcome: inactive

## C1CCCCC1
[1]
  outcome: inactive
[2]
  outcome: inactive

## CN1C(=O)c2ccccc2C1=O
[1]
  outcome: inactive
[2]
  outcome: inactive

## O=P(O)(O)O
[1]
  outcome: inactive
[2]
  outcome: inactive

## COCCc1ccc(OCC(O)CNC(C)C)cc1 (centres undefined)
[10]
  outcome: inactive

## CC1=C(Br)C(=O)C(Br)=C/C1=C(/c1ccccc1S(=O)(=O)O)c1cc(Br)c(O)c(Br)c1C
[10]
  outcome: inactive

## CCCSc1ccc2nc(NC(=O)OC)[nH]c2c1
[10]
  outcome: inactive

## Cc1ccc(-c2ccccc2)cc1
[10]
  outcome: inactive

## COC(=O)c1ccc(C)cc1C1=NC(C)(C(C)C)C(=O)N1 (centres undefined) (tested in a mixture with another compound)
[10]
  outcome: inactive

## N#Cc1cscn1
[10]
  outcome: inactive

## CCCCCCCCCC(C)C=O (centres undefined)
[10]
  outcome: inactive
[2]
  outcome: inactive

## COc1cc(CCC(C)=O)ccc1O
[10]
  outcome: inactive

## FC(F)(F)COCC(F)(F)F
[10]
  outcome: inactive

## CCCC[O][Al]([O]CCCC)[O]CCCC
[10]
  outcome: inactive

## CC[N+](C)(CC)CC
[10]
  outcome: inactive

## CCc1ccc(O)cc1
[10]
  outcome: inactive
